# Test results taken from PubChem BioAssay (NCATS).
# Results filed as inconclusive are left out. Activity calls are given as the source filed them. Calls follow the shape of the dose curve; as a rule, active = well fitted inhibition curve with a large enough effect; inconclusive = small, poorly fitted or top-dose-only effect; inactive = flat fitted curve, though single readings scatter.
# Target: Aldehyde dehydrogenase, mitochondrial (Homo sapiens) (UniProt P05091)
# Assay: qHTS for Inhibitors of the Aldehyde Dehydrogenase Family (ALDH2) Primary screen (AID 2061308);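 also: plate controls were vehicle for no effect and reference inhibitor for full effect; nearly all actives have a fitted effect of over 55% in size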
# Conditions: ALDH2 enzyme inhibition qHTS, 1536-well; series mostly up to 56 µM; activity change, negative = inhibition: at the top concentration
SMILES,"activity change, negative = inhibition",Potency
CCOC(=O)Nc1ccc(NCc2ccc(F)cc2)cc1N,-18% (inactive),–
Cc1ccccc1-n1c(Cn2cnc3c(N)ncnc32)nc2cccc(C)c2c1=O,79.4% (inactive),–
CCC1CC2CN3CCc4c([nH]c5ccccc45)C(C(=O)OC)(C2)C13 (stereo not given),21.9% (inactive),–
O=C(N[C@@H](COc1ccc2[nH]c(=O)[nH]c2c1)c1ccccc1)c1cccn(Cc2ccc(F)c(F)c2)c1=O,-6.05% (inactive),–
CCNC(=O)C[C@@H]1N=C(c2ccc(Cl)cc2)c2cc(OC)ccc2-n2c(C)nnc21,–,inactive
C/C=C(/C)C(=O)O[C@H]1C(C)=C2[C@H]([C@@H]1OC(=O)CCCCCCC)[C@@](C)(OC(C)=O)C[C@H](OC(=O)CCC)[C@@]1(O)[C@H]2OC(=O)[C@@]1(C)O,-2.72% (inactive),–
CC(C)[C@H](NC(=O)c1nn(Cc2ccc(F)cc2)c2ccccc12)C(N)=O,-15.1% (inactive),–
C[C@H](Nc1ncnc2nc[nH]c12)c1nc2ccc(F)cc2c(=O)n1-c1ccccc1,14.8% (inactive),–
COc1ccc2c3c([nH]c2c1)C(C=C(C)C)N1C(=O)C2CCCN2C(=O)C1C3 (stereo not given),-5.6% (inactive),–
C[C@@H]1O[C@@H](O[C@H]2CC[C@@]3(C)C(CC[C@@H]4C3CC[C@]3(C)[C@@H](C5=CC(=O)OC5)CC[C@]43O)C2)[C@H](O)[C@H](O)[C@H]1O (stereo not given in full),2.16% [at 28 µM] (inactive),–
CN[C@@H]1C[C@H]2O[C@@](C)([C@@H]1OC)n1c3ccccc3c3c4c(c5c6ccccc6n2c5c31)C(=O)NC4,52.6% (inactive),–
NC(=O)[C@@H](CC1CC1)[C@@H](CCC(F)(F)F)C(=O)N[C@H]1N=C(c2ccccc2)c2cccc(F)c2NC1=O,-0.829% (inactive),–
O=C(NCC1CCOCC1)c1cnc(Nc2ccc(Cl)cc2Cl)nc1C(F)(F)F,1.09% (inactive),–
O=C(O)CNC(=O)c1c(O)c2ccccc2n(Cc2ccccc2)c1=O,0.871% (inactive),–
C/C=C(\C)C(=O)OC1CC2C(CC=C3CC(OC4CC(OC)C(OC5CC(OC)C(OC6OC(C)C(OC7OC(CO)C(O)C(O)C7O)C(OC)C6O)C(C)O5)C(C)O4)CCC32C)C2(O)CCC(C(C)=O)C12C (stereo not given),3.46% [at 16.9 µM] (inactive),–
CC12Cc3cn[nH]c3C=C1CCC1C2CCC2(C)C1CCC2(C)O (stereo not given),-1.83% (inactive),–
O=C(Oc1ccc([N+](=O)[O-])cc1)N1CCC(C(O)(c2ccc3c(c2)OCO3)c2ccc3c(c2)OCO3)CC1,–,inactive
CNC(=O)c1ccc(N2C(=S)N(c3ccc(C#N)c(C(F)(F)F)c3)C(=O)C23CCC3)cc1F,5.56% (inactive),–
Cc1cc(SCc2sc(-c3ccc(C(F)(F)F)c(F)c3)nc2C)ccc1OCC(=O)O,9.5% (inactive),–
Cc1cccc(NC(=O)c2ccc(C(F)(F)F)cc2C(=O)O)n1,4.98% (inactive),–
CCCCOC(=O)c1ccnc2cc(C(OCCN3CCCCC3)c3ccccc3Cl)sc12 (stereo not given),-11.4% (inactive),–
CC(C)=C1CC[C@]23CO[C@H](C2)[C@@](O)(C(=O)O)CCC13 (stereo not given in full),-2.49% (inactive),–
CC(=O)O[C@H]1CC[C@H]2[C@@H]3CC[C@H]4CC(=O)C=C(C)[C@]4(C)[C@H]3CC[C@]12C,-13.9% (inactive),–
CC1(N2CCC(n3c([C@@H]4CCCNC4)nc4ccccc43)CC2)CCCCCCC1,-12.2% (inactive),–
COc1cc(C)[nH]c(=O)c1CNC(=O)c1c(C)n([C@H](C)C2CCOCC2)c2ccccc12,-0.451% (inactive),–
